Compounds without any hit were thinned out: in the full panel of roughly 83,000, 20% have a hit.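 How to read the values: 0–100, growth inhibition (40 = 60% inhibited); 0, no net growth; -100 to 0, cell death (-40 = 40% of starting cells died; -100 = all dead).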 Unmarked numbers belong to inactive results. Active and inactive are the calls of the source. The calls were made as follows: active = growth percent below 10; inactive = the rest.

This note sets out measurements from PubChem BioAssay (NCI).

The test system of one assay is OVCAR-4 ovarian. The experiment in a line: NCI-60 one-dose screen, 48 h (100 = growth as untreated, 0 = no growth, -100 = all killed). The following applies: 10 µM unless noted.
Take `CN(Cc1ccccc1)c1nc(Cl)c(C2CC(c3ccc(Cl)cc3)=NN2c2cc(Cl)cc(Cl)c2)s1` (stereo not given): the growth is 97.6%.

`COC(=O)c1c(C)nc(C)c2c1C(=O)C(Br)=C(NCCCCO)C2=O`: the growth is 38.4%.

With `COc1cc(/C=C/c2cc(/C=C/c3ccc(O)c(OC)c3)n(C(=O)Nc3ccc(C)cc3C)n2)ccc1O`, the growth is 7.87% (active).

For `Cc1cc2nc(C(Cl)Cl)nc(-c3ccccc3)n2n1`, the growth is 33.2%.

Consider `CN1C(=O)N(C)C2C1NN=c1s/c(=C\c3ccccc3F)c(=O)n12` (stereo not given), for which the growth is 49%.

In a further assay the test system is SK-OV-3 ovarian. Described as above. The following applies: 10 µM unless noted.
On to `O=C(O)c1nn(-c2ccc(Cl)cc2)nc1N1CCCC1`, for which the growth was 97.2%.

For the molecule `COCCNC(=O)Cc1cc(-c2ccc(Cl)cc2)n(-c2ccccc2)c1C`, the growth is 95%.

`O=C(Nc1ccc(Oc2cccc(F)c2)c(Cl)c1)c1cnccn1`: the growth was 86%.

In the case of `CC(=O)[C@H]1CC[C@]2(C)[C@@H]1CC[C@@H]1[C@@]3(C)C/C(=C/c4cccnc4)C(=O)C(C)(C)[C@@H]3CC[C@]12C`, the growth was 87.2%.

Turning to `C=C(C)Cn1c(SCC(=O)c2cccs2)nc2sc3c(c2c1=O)CCCC3`, the growth is 79.1%.

For `Cc1ccc(C(=O)Nc2ccc(CN3CCN(C)CC3)c(C(F)(F)F)c2)cc1C#Cc1cnc(N)c2ccccc12`, the growth was -1.39% (active).

For `COc1cc(C2CC(c3cccc(Nc4ccncc4)c3)=Nc3c(N)ncnc3N2)cc(OC)c1OC` (stereo not given), the growth was 88.3%.

For the molecule `CO[C@]12C=C/C(=C(/C(=O)OCc3cccnc3)C(=O)CCCCCCCC[C@]3(OC)C=C/C(=C(/C(=O)OCc4cccnc4)C(=O)CCCCCCCC1)O3)O2`, the growth was -0.89% (active).

As for `CCOC(=O)CSc1nc2sc3c(c2c(=O)n1-c1ccccc1)CCCCC3`, the growth is 100%.

Regarding `CN1CCN(Cc2ccc(NC(=O)c3cncc(C#Cc4cnc(N)c5ccc(C#N)cc45)c3)cc2C(F)(F)F)CC1`, the growth was -4.83% (active).

Turning to `CCOC(=O)C1=C(c2ccccc2)N=C2SC=C(c3cccc([N+](=O)[O-])c3)N2C1c1ccc(O)cc1` (stereo not given), the growth was 102%.

Take `CCn1c2ccccc2c2cc(C(O)c3cccc4ncccc34)ccc21` (stereo not given): the growth is 69.1%.

In the case of `Cc1c(Cl)cccc1NC(=O)c1sc2nc3c(cc2c1N)CCCC3`, the growth is 27.7%.

Consider `O=C(/C=C/c1ccco1)Nc1ncc(Cc2ccc(F)cc2)s1`, for which the growth was 39.3%.

In the case of `COc1nc2ccccc2cc1/C=[N+](\[O-])c1ccccc1`, the growth was 87.3%.

As to `COc1ccc(-c2ccc(-c3ccc(C(=N)N)o3)o2)cc1`, the growth is 35.8%.

With `C=C(C[n+]1ccccc1)[C@@H]1CC[C@]2(C(=O)OC)CC[C@]3(C)[C@H](CC[C@@H]4[C@@]5(C)CCC(=O)C(C)(C)[C@@H]5CC[C@]43C)[C@@H]12`, the growth is 99%.

As for `COc1cccc(C(=O)Nc2cccc(NC(=O)c3ccccn3)c2)c1`, the growth is 97.7%.

For `N#CC1=C(N)Oc2c(ccc3cccnc23)C1c1ccccc1` (stereo not given), the growth is 58.3%.

Take `COc1ccc(C2=NN(C=O)C(c3ccc(Oc4nc5c(c(=O)n(C)c(=O)n5C)n4C)c(OC)c3)C2)cc1` (stereo not given): the growth is 114%.

For the molecule `CCCS(=O)(=O)Nc1cccc(Nc2ncnc3cc(NC(=O)CCl)ccc23)c1Cl`, the growth is -4.59% (active).

As to `Cn1cc(-c2csc(-c3cn(C)c4ccc(F)cc34)n2)c2cnccc21`, the growth was 107%.

For the molecule `C=C(C)[C@@H]1CC[C@]2(C(=O)NC(C)=O)CC[C@]3(C)[C@H](CC[C@@H]4[C@@]5(C)CCCNC(C)(C)[C@@H]5CC[C@]43C)[C@@H]12`, the growth is 68.6%.

Turning to `COc1cccc(CNc2nnc(C)c(C)n2)c1O`, the growth was 87%.

Turning to `O=C(/C=C/c1ccc(Cl)cc1)c1ccc(-n2cc(CN3CCN(c4cc5c(cc4F)c(=O)c(C(=O)O)cn5C4CC4)CC3)nn2)cc1`, the growth is 84.6%.

In the case of `COc1cccc2cc(N(C)c3nc(C)nc4c3CCC4)ccc12`, the growth is 19.5%.

`O=C(O)CCCN1C(=O)CSC1=S`: the growth is 109%.

Consider `Cc1c2cnccc2c(C)c2c1c1cc(C(=O)O)ccc1n2C`, for which the growth is -4.58% (active).

Take `C=C1C(=O)O[C@H]2[C@H]1CC/C(CNC(=O)/C=C/c1cc(OC)c(OC)c(OC)c1)=C\CC[C@@]1(C)O[C@@H]21`: the growth was 64.6%.

On to `Cc1nc2ccccc2c(/C=C/c2ccc(Br)cc2)c1C(=O)/C=C/c1ccccc1`, for which the growth is 49.4%.

As to `CC(=O)O[C@H]1C[C@@]2(C)[C@@H](C[C@@H](O)[C@H]3[C@@]4(C)CC[C@H](N5CCCC5)[C@@H](C)[C@@H]4CC[C@@]32C)/C1=C(\CCC=C(C)C)C(=O)O`, the growth was 100%.

Take `O=C(O)c1cc2ccccc2s1`: the growth was 103%.

For the molecule `CC(=O)OCCOc1cc(Cl)c(Cl)cc1Cl`, the growth is 107%.

For the molecule `CCN1CCN(c2nc(NNC(=O)c3ccc(OC)cc3)nc(N3CCN(C(c4ccccc4)c4ccccc4)CC3)n2)CC1`, the growth is 48.3%.

Regarding `Cc1cc(=O)oc2cc(Oc3nc(-c4ccccc4)cn4c(-c5ccccc5)cnc34)ccc12`, the growth is 63.1%.

As to `CN(Cc1ccccc1)c1nc(Cl)c(C2CC(c3ccc(Cl)cc3)=NN2c2cc(Cl)cc(Cl)c2)s1` (stereo not given), the growth was 92.9%.

As for `COC(=O)c1c(C)nc(C)c2c1C(=O)C(Br)=C(NCCCCO)C2=O`, the growth was 121%.

As to `COc1cc(/C=C/c2cc(/C=C/c3ccc(O)c(OC)c3)n(C(=O)Nc3ccc(C)cc3C)n2)ccc1O`, the growth was -63.6% (active).

With `Cc1cc2nc(C(Cl)Cl)nc(-c3ccccc3)n2n1`, the growth was 60.6%.

As to `CN1C(=O)N(C)C2C1NN=c1s/c(=C\c3ccccc3F)c(=O)n12` (stereo not given), the growth is 33.8%.
